In PubChem BioAssay:

Test: optical density change of DRC41 E. coli – strain DRC41, OD650, 24 h, E. coli filamentation project, primary screen (AID 1093);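 further: MC1000 strain lacking acrAB efflux and sulA so SOS filamentation is blocked; test concentration not given here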
Settings: E. coli DRC41 growth, higher = more signal, called active from +8 up or from −8 down

z-score, inactive:
[N-]=[N+]=Nc1ccccc1[C@H]1OC(c2ccc(OCCCO)cc2)=N[C@@]1(Cc1ccccc1)C(=O)N1CCCCC1 0.774, CCCNC(=O)[C@@]1(c2ccc([N+](=O)[O-])cc2)CC(=O)N(C2CCCCC2)[C@@H]1c1ccc(CO)cc1 0.824, CN1C(=O)C2C=CC(C(O)c3ccccn3)N(N(c3ccccc3)c3ccccc3)C2C1=O (stereo unspecified) -0.828, COCCOC(=O)N1C(=O)[C@@]2(c3cc(C#CC4=CCCCC4)ccc31)[C@H](c1ccc(O)cc1)N1[C@H](c3ccccc3)[C@H](c3ccccc3)OC(=O)[C@H]1[C@@H]2C(=O)N1CCN(c2ncccn2)CC1 -0.737, C[N+](C)(C)CCCCCCNC(=O)[C@H]1C[C@H]2C(=O)N[C@@H](Cc3ccccc3)C(=O)N2[C@H]1c1ccc(O)cc1 0.441, O=C1NC(=O)C2C1C=CC(C(O)c1cccc3ccccc13)N2Nc1ccc(Cl)cc1Cl (stereo unspecified) -1.43, COC(=O)[C@@]1(Cc2ccc(F)cc2)[C@H]2c3cc(C(=O)N4CCCC4)n(CCc4ccc(O)c(O)c4)c3C[C@H]2CN1C(=O)c1ccccc1 -0.469, O=C(CS)NCCCCCCNC(=O)[C@H]1C[C@H]2C(=O)N[C@@H](Cc3ccccc3)C(=O)N2[C@H]1c1ccc(O)cc1 -0.0352, C#CCN([C@@H](Cc1ccc(O)cc1)C(=O)OC)[C@@H](/C=C/C1CC1)[C@H](O)Cc1ccccc1 -1.17, CCOC(=O)c1ccc(NC(=O)O[C@H]2[C@H](OC(=O)Nc3ccc4c(c3)OCO4)[C@@H](OC(=O)Nc3ccc4c(c3)OCO4)[C@@H](OC)O[C@@H]2CO)cc1 1.15, O=c1n(-c2ccccc2)c(=O)n2n1CC(COc1ccccc1)=C([C@H](O)CCc1ccccc1)[C@@H]2CO 2.68, COc1ccc([Si](C)(C)[C@@H]2[C@@H](CC(=O)N3Cc4ccccc4C[C@H]3CO)O[C@]3(C(=O)N(Cc4cccc(N5C(=O)c6cccc7cccc5c67)c4)c4ccccc43)[C@H]2C)cc1 -0.342, CN(C)C(=O)[C@]1(CCS(=O)(=O)c2ccccc2)N=C(c2ccc(OCCCO)cc2)O[C@@H]1c1ccccc1N=[N+]=[N-] 0.0837, COC(=O)[C@@]1(Cc2ccc(OC)cc2)[C@H]2c3cc(C(=O)N4CCCC4)n(Cc4c(-c5ccccc5)noc4C)c3C[C@H]2CN1C(=O)c1ccccc1 0.19, O=C1O[C@H](c2ccccc2)[C@H](c2ccccc2)N2[C@H]1[C@@H](C(=O)O)[C@]1(C(=O)Nc3ccc(C#CC4=CCCCC4)cc31)[C@H]2c1ccc(O)cc1 -0.911, COc1cc2c(cc1OC)CN(C(=O)[C@@H]1[C@H]3C(=O)O[C@H](c4ccccc4)[C@H](c4ccccc4)N3[C@H](c3ccc(OCCO)cc3)[C@@]13C(=O)Nc1ccccc13)CC2 0.761, COC(=O)[C@@]1(Cc2ccccc2)[C@H]2c3cc(C(=O)N(C)C)n(CCN4CNCC4=O)c3C[C@H]2CN1C(=O)c1ccccc1 -0.0469, CN(C)c1ccc(C(O)C2C=CC3C(=O)N(c4ccccc4)C(=O)C3N2Nc2ccc([N+](=O)[O-])cc2)cc1 (stereo unspecified) -0.564, C=C(C)c1cc2c(c(CCCCCC)n1)[Si](C(C)C)(C(C)C)OC2 -1.17, O=C1O[C@@H](c2ccccc2)[C@@H](c2ccccc2)N2[C@@H](c3ccc(O)cc3)[C@]3(C(=O)Nc4ccc(C#CC5(O)CCCCCC5)cc43)[C@@H](C(=O)NC[C@H](O)c3ccccc3)[C@H]12 -0.255, COCCCNC(=O)[C@@]1(Cc2ccccc2N=[N+]=[N-])N=C(c2ccc(OCCCO)cc2)O[C@H]1c1ccccc1 0.478, O=C1O[C@H](c2ccccc2)[C@H](c2ccccc2)N2[C@H]1[C@@H](C(=O)Nc1nc3ccccc3s1)[C@]1(C(=O)Nc3ccc(C#CCCO)cc31)[C@H]2c1ccc(O)cc1 -0.672, COC(=O)[C@@]1(Cc2ccccc2)[C@H]2c3cc(C(=O)N(C)C)n(CCc4ccc(O)c(OC)c4)c3C[C@H]2CN1C(=O)c1ccccc1 -0.452, O=C1OCC=C[C@H]2OC34C=CCN(c5ccc(Cl)cc5)C(=O)[C@H]3N(CCO)C(=O)[C@@H]4[C@@H]12 (stereo partly specified) -0.297, CC(C)Cc1ccc(CN2CC[C@@H](NC(=O)Nc3ccccc3)C2)cc1 -0.817, C=CCC(OC(C)=O)[C@@H]1[C@@H](N(Cc2cc3ccccc3o2)C(=O)c2ccc(-c3ccccc3)cc2)c2cc(OCCCO)ccc2N1C(=O)c1ccc2ccccc2c1 (stereo partly specified) -0.704, Cc1ccc(S[C@]2(C(=O)O)CC(=O)N(Cc3ccccc3Cl)[C@@H]2c2ccc(CO)cc2I)cc1 -0.852, COCCCNC(=O)[C@@]1(Sc2ccc(C)cc2)CC(=O)N(C2CCCCC2)[C@@H]1c1ccc(CO)cc1 0.195, COCC1=C2[C@@H](CCc3ccccc3)OB(O)C[C@@H]2[C@@H]2C(=O)C=CC(=O)[C@@H]2C1 -0.224, COc1ccc([Si](C)(C)[C@@H]2[C@@H](CCn3cc([C@H](O)c4ccccc4)nn3)O[C@]3(C(=O)N(Cc4ccc(N5CCC5=O)cc4)c4ccccc43)[C@H]2C)cc1 0.705, CCOc1cc(C(O)C2C=CC3C(=O)N(C)C(=O)C3N2Nc2ccccc2)ccc1O (stereo unspecified) -0.0866, C=C(C(=O)CC[C@@H](OC(C)=O)c1ccc(CO)o1)C(C)C 0.331, CC(=O)NCCCC[C@@H]1NC(=O)[C@@H]2C[C@H](C(=O)NCCCC[N+](C)(C)C)[C@H](c3ccc(O)cc3)N2C1=O 0.0855, CCOC(=O)C1CCCCN1 (stereo unspecified) -0.0508, C=CCOC(=O)[C@H]1[C@@H]2C(=O)O[C@@H](c3ccccc3)[C@@H](c3ccccc3)N2[C@@H](c2ccc(OCCOC(=O)[C@@H]3C[C@@H]4C(=O)N[C@@H](CCCCN(C)C)C(=O)N4[C@@H]3c3ccc(O)cc3)cc2)[C@]12C(=O)Nc1ccccc12 -1.6, CCCC[C@@H]1C[C@H]1[C@@H](NC(=O)c1cccs1)c1ccc(C(F)(F)F)cc1 -1.72
